Test systems include T-47D breast; BT-549 breast; MDA-MB-435 melanoma; SW-620 colon; MCF7 breast; HCT-116 colon; HCC-2998 colon; KM12 colon.
What all share (assay): NCI-60 one-dose screen, 48 h (100 = growth as untreated, 0 = no growth, -100 = all killed)
Common to all, as to settings: 10 µM unless noted

SMILES strings stand for the structures. This is part of a sample that, as a whole, favours compounds with a hit. Of some 83,000 tested, about 20% had one in any assay.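 Activity criterion: percent growth below 10, measured after cells in 96-well plates were exposed to a single compound concentration for 48 hours.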 Values without a mark were called inactive. The source made the active and inactive calls.

As for `COc1ccc(C(=O)c2cc(C)c(OC)c(C)c2)c(OC)c1NC(C)=O`, the growth was 60.6% in the assay on T-47D breast; 16.3% in the assay with BT-549 breast; -65.2% (active) with MDA-MB-435 melanoma; 21.2% with SW-620 colon; 20.8% in the assay on MCF7 breast; 8.06% (active) in the assay with HCT-116 colon. Besides, the results for the growth in the assay with HCC-2998 colon and in the assay on KM12 colon were 13.8% and 8.12% (active), respectively.

Regarding `C=C(C)[C@@H]1CC[C@]2(C(=O)N[C@H](CO)Cc3ccccc3)CC[C@]3(C)[C@H](CC[C@@H]4[C@@]5(C)CCCNC(C)(C)[C@@H]5CC[C@]43C)[C@@H]12`, the growth in the assay on T-47D breast was -58% (active); in the assay with BT-549 breast it was -88.1% (active); in the assay on MDA-MB-435 melanoma it was -93.6% (active); in the assay with SW-620 colon it was -82.3% (active); with MCF7 breast it was -69.7% (active); with HCT-116 colon, -94.8% (active). Further, the results for the growth with HCC-2998 colon and in the assay on KM12 colon were -84.7% (active) and -80.7% (active), respectively.

`CN1C(N2CCN(S(=O)(=O)c3ccccc3)CC2)=NS(=O)(=O)c2ccccc21`: the growth is 101% with T-47D breast; 119% in the assay with BT-549 breast; 109% with MDA-MB-435 melanoma; 123% in the assay with SW-620 colon; 91.1% with MCF7 breast; 109% in the assay with HCT-116 colon. Further, the growth in the assay with HCC-2998 colon is 101%; in the assay on KM12 colon, 91.5%.

Turning to `N#C/C(=C\c1c(-c2ccccc2)[nH]c2ccccc12)C(=O)c1ccc(Cl)cc1`, the growth in the assay with T-47D breast is 84.9%; in the assay on BT-549 breast, 64.7%; in the assay with MDA-MB-435 melanoma, 13.5%; with SW-620 colon, 21.1%; with MCF7 breast it was -27.9% (active); in the assay on HCT-116 colon, 30.9%. Moreover, the growth with HCC-2998 colon is 30.7%; in the assay with KM12 colon, 20%.

In the case of `C/C=C(\C)C(=O)NC1=CC[C@@]2(C)C(=CCC3C2CC[C@@]2(C)C3CC[C@@H]2C(C)N(C)C)C1=O` (stereo partly specified), the growth in the assay on T-47D breast is 46.7%; in the assay with BT-549 breast, 37.6%; in the assay with MDA-MB-435 melanoma it was -2.62% (active); with SW-620 colon, -11% (active); in the assay with MCF7 breast it was 10.3%; in the assay on HCT-116 colon, 10.4%. Besides, the results for the growth with HCC-2998 colon and in the assay with KM12 colon were 31.3% and 19.6%, respectively.

In the case of `c1ccc2c(-c3nccs3)c[nH]c2c1`, the growth in the assay on T-47D breast is 96.3%; in the assay on BT-549 breast, 86.6%; in the assay on MDA-MB-435 melanoma, 101%; with SW-620 colon it was 99.1%; with MCF7 breast it was 79.8%; in the assay on HCT-116 colon, 95.7%. The growth was 107% with HCC-2998 colon and 96.3% in the assay with KM12 colon.

As to `Cc1ccc(NC(C(=O)c2ccccc2)c2ccccc2)cc1` (stereo unspecified), the growth was 25.9% with T-47D breast; 42.2% with BT-549 breast; 30.6% in the assay with MDA-MB-435 melanoma; 67.1% in the assay on SW-620 colon; 38.5% in the assay with MCF7 breast; 35.6% in the assay with HCT-116 colon. Moreover, the growth with HCC-2998 colon was 55.1%; in the assay with KM12 colon it was 23.7%.

For `CNCCOc1nc2c3cnccc3cc(-c3cc(OC)c(OC)c(OC)c3)c2c2ccncc12`, the growth is -12.4% (active) in the assay with T-47D breast; -45.5% (active) in the assay with BT-549 breast; -90.1% (active) in the assay with MDA-MB-435 melanoma; 3.63% (active) with SW-620 colon; -0.459% (active) in the assay on MCF7 breast; -89.9% (active) in the assay with HCT-116 colon. Besides, the results for the growth with HCC-2998 colon and in the assay with KM12 colon were -77% (active) and 5.03% (active), respectively.

With `CCCC/C=N/NC(=S)NCc1ccccc1`, the growth is 88.3% in the assay on T-47D breast; 102% in the assay with BT-549 breast; 98.4% in the assay with MDA-MB-435 melanoma; 96.1% in the assay with SW-620 colon; 87.7% in the assay on MCF7 breast; 109% with HCC-2998 colon.

As to `CCCOc1ccc(/C=N/Nc2cc(C)nc3ccc(Cl)cc23)cc1`, the growth in the assay with T-47D breast is 45.9%; in the assay with BT-549 breast, 102%; in the assay with MDA-MB-435 melanoma it was -40.4% (active); with SW-620 colon, -75.5% (active); in the assay on MCF7 breast, -20.5% (active); with HCT-116 colon, -74.8% (active). The growth in the assay with HCC-2998 colon is -39.9% (active); in the assay with KM12 colon, 16.5%.

As to `Cc1ccc(NS(=O)(=O)c2ccc(-c3cnc(C4CC4)o3)cc2)cc1C(F)(F)F`, the growth was 55.1% in the assay with T-47D breast; 63.8% in the assay on BT-549 breast; -4.02% (active) in the assay with MDA-MB-435 melanoma; 37.2% in the assay with SW-620 colon; 26.6% with MCF7 breast; 41.1% in the assay on HCT-116 colon. Also, the growth was 84.1% with HCC-2998 colon and 38.6% with KM12 colon.

Regarding `CCCCCN1C=C/C(=C\C(=O)N(C)c2ccc(Oc3ccccc3)cc2)c2ccccc21`, the growth in the assay with T-47D breast is 54.1%; in the assay on BT-549 breast it was 91.4%; in the assay on MDA-MB-435 melanoma, 91.4%; in the assay on SW-620 colon, 84.3%; in the assay with MCF7 breast, 66.7%; in the assay on HCT-116 colon it was 58.7%. For the same compound, the growth was 86.7% in the assay with HCC-2998 colon and 90.5% in the assay with KM12 colon.

With `COc1ccc(/C=C/C(=O)Nc2cc(/C=C\c3cc(OC)c(OC)c(OC)c3)cc(OC)c2OC)cc1OC`, the growth was 6.43% (active) in the assay with T-47D breast; 8.93% (active) with BT-549 breast; -35% (active) in the assay on MDA-MB-435 melanoma; 35.2% with SW-620 colon; 16.8% in the assay with MCF7 breast; 19.2% in the assay with HCT-116 colon. In addition, the growth in the assay with HCC-2998 colon was 55.6%; with KM12 colon, 17.1%.

In the case of `CCOC(=O)C1=C(CCl)NC(=O)NC1c1ccc2c(c1)OCO2` (stereo unspecified), the growth with T-47D breast was 31.3%; in the assay on BT-549 breast it was 32.4%; in the assay with MDA-MB-435 melanoma, 35.7%; with SW-620 colon it was 26.7%; in the assay with MCF7 breast, 9.21% (active); in the assay on HCT-116 colon, 8.65% (active). The growth in the assay with HCC-2998 colon is 83.1%; in the assay on KM12 colon, 84.3%.

Consider `O=S(=O)(NCCCNc1nccc(-c2c(-c3cccc(F)c3)nc3sccn23)n1)c1cccc(F)c1`, for which the growth was -2.25% (active) with T-47D breast; 33.3% in the assay on BT-549 breast; 24% in the assay with MDA-MB-435 melanoma; 76.7% in the assay with SW-620 colon; 33.7% in the assay on MCF7 breast; 48% in the assay with HCT-116 colon. The growth in the assay on HCC-2998 colon was 99.3%; in the assay on KM12 colon it was 30%.

In the case of `C=C(C)[C@@H]1CC[C@]2(C(=O)N3CCN(C)CC3)CC[C@]3(C)[C@H](CC[C@@H]4[C@@]5(C)CC[C@H](O)C(C)(C)[C@@H]5CC[C@]43C)[C@@H]12`, the growth is -73.8% (active) in the assay with T-47D breast; -51.8% (active) with BT-549 breast; -82.1% (active) in the assay with MDA-MB-435 melanoma; -74.8% (active) in the assay on SW-620 colon; -79.6% (active) with MCF7 breast; -98.3% (active) with HCT-116 colon. Moreover, the figures for the growth in the assay on HCC-2998 colon and in the assay with KM12 colon were -85.3% (active) and -80.7% (active), respectively.

The values are drawn from PubChem BioAssay (NCI).
